A short description of assay [1]: qHTS assay to identify small molecule antagonists of the glucocorticoid receptor (GR) signaling pathway - cell viability counter screen (AID 720693; further: nearly all actives have a fitted effect of over 55% in size). (In general: Quantitative high-throughput screening tests each substance at several concentrations.)
Assay [2] can be described thus: qHTS assay for identifying genotoxic compounds that show differential cytotoxicity against isogenic chicken DT40 cell lines with known DNA damage response pathways - wild type cell line (AID 743012). Further: nearly all actives have a fitted effect of over 60% in size. Further: potency means the concentration at half of the fitted maximal effect. Put shortly: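 Quantitative HTS on parental DT40 cells: 40 h compound treatment at 37 C/5% CO2, with viability then determined by CellTiter-Glo luminescence. Values serve as the DNA repair-proficient reference for differential cytotoxicity.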

A short description of assay [3]: qHTS assay for identifying genotoxic compounds that show differential cytotoxicity against isogenic chicken DT40 cell lines with known DNA damage response pathways - Rev3 mutant cell line (AID 743014). Further: nearly all actives have a fitted effect of over 55% in size. Further: potency means the concentration at half of the fitted maximal effect.
Assay [4] can be described thus: qHTS assay for identifying genotoxic compounds that show differential cytotoxicity against isogenic chicken DT40 cell lines with known DNA damage response pathways - Rad54/Ku70 mutant cell line (AID 743015). Further: nearly all actives have a fitted effect of over 60% in size. Further: potency means the concentration at half of the fitted maximal effect.
Assay [5] in a line: qHTS assay to identify small molecule antagonists of the androgen receptor (AR) signaling pathway - cell viability counter screen (AID 743033; further: nearly all actives have a fitted effect of over 45% in size).
The target in assay [6] is Androgen receptor (Homo sapiens) (UniProt P10275). The experiment in a line: qHTS assay to identify small molecule antagonists of the androgen receptor (AR) signaling pathway (AID 743035; active means well fitted inhibition curve with a large enough effect in the signal ratio in the repeat runs, not every such curve was filed as active; the % refers to the signal ratio; further: potency means the concentration at half of the fitted maximal effect). Put shortly:
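Cell line: GeneBLAzer AR-UAS-bla GripTite (HEK293). Stimulus: R1881 added after compound. Exposure: 16 h, 37C, 5% CO2. Readout: LiveBLAzer B/G FRET fluorescence after 2 h at room temperature.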

The target is the same in assay [7]. The experiment in a line: qHTS assay to identify small molecule agonists of the androgen receptor (AR) signaling pathway (AID 743036; active means well fitted activation curve with a large enough effect in the signal ratio in the repeat runs, with a control signal flat, not every such curve was filed as active; the % refers to the signal ratio). Put shortly: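 AR-UAS-bla HEK293 cells, plated 4 h before dosing, were treated with compound for 16 h at 37C. beta-Lactamase reporter read after 2 h with LiveBLAzer B/G FRET substrate at room temperature.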
Assay [8] has the same target. The experiment in a line: qHTS assay to identify small molecule agonists of the androgen receptor (AR) signaling pathway using the MDA cell line (AID 743040; further: nearly all actives have a fitted effect of over 20% in size). Put shortly:
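Human breast carcinoma MDA-kb2 reporter cells (MMTV-luc, AR/GR elements) were treated for 16 h at 37C in 0% CO2 following a 5 h settling period. Signal was quantified by ONE-Glo luminescence.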

Assay [9] can be described thus: qHTS assay to identify small molecule antagonists of the androgen receptor (AR) signaling pathway using the MDA cell line - cell viability counter screen (AID 743041; further: nearly all actives have a fitted effect of over 45% in size). Put shortly: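 Same-well cytotoxicity was assessed by CellTiter-Fluor in MDA-kb2 AR-luc cells after 16 h of compound treatment under R1881 agonism.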
The target of assay [10] is Androgen receptor (Homo sapiens) (UniProt P10275). The experiment in a line: qHTS assay to identify small molecule antagonists of the androgen receptor (AR) signaling pathway using the MDA cell line (AID 743042; further: nearly all actives have a fitted effect of over 55% in size; further: potency means the concentration at half of the fitted maximal effect). Put shortly:
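MDA-kb2 breast carcinoma cells carrying MMTV-luciferase (AR/GR responsive) were co-treated with compounds and the agonist R1881 for 16 h at 37C. Inhibition read as ONE-Glo luminescence; CellTiter-Fluor fluorescence measured in parallel for cytotoxicity.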

A short description of assay [11]: qHTS assay to identify small molecule antagonists of the thyroid receptor (TR) signaling pathway - cell viability counter screen (AID 743064). Further: nearly all actives have a fitted effect of over 50% in size. Summed up:
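GH3.TRE-Luc rat pituitary cells dosed after 4 hr plating, co-stimulated with T3 at 1 nM final, incubated 23.5 h at 37 C. Viability measured in the same wells by CellTiter-Fluor fluorescence after 30 min further at 37 C.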

Assay [12] can be described thus: qHTS assay to identify small molecule antagonists of the thyroid receptor (TR) signaling pathway (AID 743065). Further: series mostly up to about 70 µM; nearly all actives have a fitted effect of over 55% in size. Put shortly: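 GH3.TRE-Luc rat pituitary cells (two TREs driving luciferase) were dosed with compound, then stimulated with 1 nM T3 (final) for 23.5 h at 37 C. ONE-Glo luminescence was the read-out, with CellTiter-Fluor fluorescence as the cytotoxicity counter-screen.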

Assay [13] deals with thyroid hormone receptor (rat, GH3 cells). The experiment in a line: qHTS assay to identify small molecule agonists of the thyroid receptor (TR) signaling pathway (AID 743066; calls by dose curve).
A short description of assay [14]: qHTS assay to identify small molecule antagonists of the estrogen receptor alpha (ER-alpha) signaling pathway - cell viability counter screen (AID 743074; calls by dose curve;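 further: HEK293 cells carrying ER-alpha-UAS-bla reporter stimulated with 17beta-estradiol; nearly all actives have a fitted effect of over 45% in size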).
A short description of assay [15]: qHTS assay to identify small molecule antagonists of the estrogen receptor alpha (ER-alpha) signaling pathway using the BG1 cell line - cell viability counter screen (AID 743081).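 Further: compound given together with 17beta-estradiol as the ER stimulus; series mostly up to about 70 µM; nearly all actives have a fitted effect of over 45% in size.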
For a further assay, the target named is Aromatase (Homo sapiens) (UniProt P11511). The experiment in a line: qHTS assay to identify aromatase inhibitors (AID 743083).
Chain of Aromatase (Homo sapiens) (P11511 whole entry, looked up): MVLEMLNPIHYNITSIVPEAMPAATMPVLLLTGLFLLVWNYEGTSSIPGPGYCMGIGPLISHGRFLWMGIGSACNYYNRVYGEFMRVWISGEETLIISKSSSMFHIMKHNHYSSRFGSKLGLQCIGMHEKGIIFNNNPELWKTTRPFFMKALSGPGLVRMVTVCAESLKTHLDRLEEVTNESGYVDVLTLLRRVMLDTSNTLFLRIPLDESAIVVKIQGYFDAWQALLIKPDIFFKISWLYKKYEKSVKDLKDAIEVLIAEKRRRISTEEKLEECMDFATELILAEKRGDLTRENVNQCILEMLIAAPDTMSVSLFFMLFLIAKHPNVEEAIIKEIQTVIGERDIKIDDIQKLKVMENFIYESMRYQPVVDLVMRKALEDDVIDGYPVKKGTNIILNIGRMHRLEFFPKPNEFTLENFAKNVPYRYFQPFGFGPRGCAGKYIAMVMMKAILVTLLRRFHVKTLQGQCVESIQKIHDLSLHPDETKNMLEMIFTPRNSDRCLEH
Assay [16] has as its target Estrogen receptor (Homo sapiens) (UniProt P03372). The experiment in a line: qHTS assay to identify small molecule antagonists of the estrogen receptor alpha (ER-alpha) signaling pathway (AID 743069; active means well fitted curve in the direction sought with a large enough effect in the signal ratio in the repeat runs, not every such curve was filed as active; the % refers to the signal ratio). Summed up:
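Reporter cells (ER-alpha-bla, HEK293 background) are conditioned overnight in stripped-serum medium (2% charcoal-stripped FBS). Compound and 17beta-estradiol exposure runs 18 hr at 37C, 5% CO2.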

Assay [17] has the same target. The experiment in a line: qHTS assay to identify small molecule agonists of the estrogen receptor alpha (ER-alpha) signaling pathway (AID 743075; calls by dose curve;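 further: HEK293 GripTite cells with ER-alpha and UAS-driven beta-lactamase reporter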).
Assay [18] shares this target. The experiment in a line: qHTS assay to identify small molecule agonists of the estrogen receptor alpha (ER-alpha) signaling pathway using the BG1 cell line (AID 743079). Further: nearly all actives have a fitted effect of over 20% in size.
A short description of assay [19]: qHTS assay to identify small molecule antagonists of the estrogen receptor alpha (ER-alpha) signaling pathway using the BG1 cell line (AID 743080; calls by dose curve;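 further: BG1 cells stimulated with 17beta-estradiol alongside compound; series mostly up to about 70 µM; nearly all actives have a fitted effect of over 25% in size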). Summed up:
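Luminescence from a 4×ERE-luciferase reporter in BG1-Luc-4E2 cells served as read-out. Cells, pre-cultured 5 days in stripped-serum phenol-red-free medium, were exposed to compound with 17beta-estradiol co-stimulation for 21.5 h at 37 C.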

Where “and” joins values, the source holds several entries; their conditions need not be identical. Equal entries are not always repeated. Results filed as inconclusive are left out. Some compounds were tested as several samples or in several runs, with calls that do not always agree. Calls of active or inactive are those of the source. Unless noted, the call rests on the fitted dose curve; in most records, active means well fitted curve in the direction sought with a large enough effect in the repeat runs; inconclusive means weak or mixed curves; inactive means no such curve, though single readings can be large; an effect the other way counts as inactive or inconclusive.

Chain of Androgen receptor (Homo sapiens) (P10275 whole entry, looked up): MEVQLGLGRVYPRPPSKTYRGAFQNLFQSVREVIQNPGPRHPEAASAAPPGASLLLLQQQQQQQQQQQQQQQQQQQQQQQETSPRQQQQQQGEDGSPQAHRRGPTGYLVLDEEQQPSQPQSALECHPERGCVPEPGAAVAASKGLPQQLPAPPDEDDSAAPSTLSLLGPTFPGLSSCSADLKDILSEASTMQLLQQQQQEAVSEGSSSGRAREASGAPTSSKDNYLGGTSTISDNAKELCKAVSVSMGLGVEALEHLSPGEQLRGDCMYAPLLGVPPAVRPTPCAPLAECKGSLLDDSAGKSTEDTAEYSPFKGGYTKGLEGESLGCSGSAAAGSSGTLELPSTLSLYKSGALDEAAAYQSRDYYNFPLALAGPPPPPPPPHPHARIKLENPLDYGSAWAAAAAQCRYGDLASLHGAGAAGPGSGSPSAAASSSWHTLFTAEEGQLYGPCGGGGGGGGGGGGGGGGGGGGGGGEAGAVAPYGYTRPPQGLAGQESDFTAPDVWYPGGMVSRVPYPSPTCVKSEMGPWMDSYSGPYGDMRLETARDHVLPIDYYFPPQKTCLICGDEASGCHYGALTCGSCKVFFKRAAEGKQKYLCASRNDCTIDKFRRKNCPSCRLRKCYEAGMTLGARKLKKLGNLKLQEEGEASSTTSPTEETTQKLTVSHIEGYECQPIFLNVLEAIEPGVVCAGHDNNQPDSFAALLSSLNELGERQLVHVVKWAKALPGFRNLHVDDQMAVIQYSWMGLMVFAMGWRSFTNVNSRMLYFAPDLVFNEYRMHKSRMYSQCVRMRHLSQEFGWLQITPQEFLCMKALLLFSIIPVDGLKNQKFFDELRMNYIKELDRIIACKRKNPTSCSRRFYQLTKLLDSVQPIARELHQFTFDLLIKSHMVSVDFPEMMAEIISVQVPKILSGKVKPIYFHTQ
Chain of Estrogen receptor (Homo sapiens) (P03372 whole entry, looked up): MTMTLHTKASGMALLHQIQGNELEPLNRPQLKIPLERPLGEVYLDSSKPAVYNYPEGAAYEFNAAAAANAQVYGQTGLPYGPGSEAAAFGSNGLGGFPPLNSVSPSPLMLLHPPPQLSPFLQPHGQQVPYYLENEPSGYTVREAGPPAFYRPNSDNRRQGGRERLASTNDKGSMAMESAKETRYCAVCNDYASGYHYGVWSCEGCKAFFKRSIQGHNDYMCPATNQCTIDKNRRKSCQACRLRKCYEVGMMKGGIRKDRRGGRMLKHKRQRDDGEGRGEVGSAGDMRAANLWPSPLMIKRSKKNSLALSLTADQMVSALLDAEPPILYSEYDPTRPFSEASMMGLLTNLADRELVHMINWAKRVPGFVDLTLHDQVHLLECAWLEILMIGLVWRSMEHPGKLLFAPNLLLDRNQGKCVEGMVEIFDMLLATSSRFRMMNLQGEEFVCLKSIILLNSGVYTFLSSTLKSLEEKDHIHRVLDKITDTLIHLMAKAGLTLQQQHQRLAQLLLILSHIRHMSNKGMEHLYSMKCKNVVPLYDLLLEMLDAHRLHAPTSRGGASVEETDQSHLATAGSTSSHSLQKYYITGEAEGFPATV

As for `CC12CC1(C)C(=O)N(c1cc(Cl)cc(Cl)c1)C2=O` (centres undefined), the Potency result in [1], in [2], in assay [4], in assay [11], in assay [12] and in [13] was “inactive” each time. Further, the Potency result with Aromatase (Homo sapiens) was “inactive”. Also, the Potency in [3] was 24.3 µM (active); in assay [6] it was 6.14 µM (active) and 3.89 µM (active); in assay [10], 19.3 µM (active) and 9.69 µM (active). Moreover, the compound was called inactive in assay [5], in assay [7], in [8], in assay [9], in assay [14] and in assay [15].
Take `O=C(O)C(Br)Br`: the Potency entry in assay [1], in assay [2], in assay [3], in assay [4], in assay [11] and in assay [12] was “inactive” each time. In addition, the Potency entry (in [13]; in assay [16]; in assay [18]; in the assay with Aromatase (Homo sapiens)) was “inactive” each time. The call in assay [5], in [9], in assay [14], in assay [17], in [19] and in assay [15] was inactive.
With `NNc1ccccc1`, the Potency result (in assay [1]; in assay [2]; in assay [11]; in assay [13]; with Aromatase (Homo sapiens)) was “inactive” throughout. In addition, the Potency entry was “inactive and 60.4 µM (active)” in assay [3]; “inactive and 48 µM (active)” in [4]. Further, the compound was classed as inactive in [5], in [9], in assay [14] and in assay [15].
As for `CCOP(=S)(OCC)Oc1ccc([N+](=O)[O-])cc1`, the Potency entry in [1], in assay [2], in [3], in assay [4], in [11] and in assay [12] was “inactive” throughout. Moreover, the Potency entry (in [13]; with Aromatase (Homo sapiens)) was “inactive” throughout. In addition, the compound was classed as inactive in [5], in assay [9], in assay [14] and in [15].
In the case of `CN1C(=O)CCS(=O)(=O)C1c1ccc(Cl)cc1` (centres undefined), the Potency result in [1], in assay [2], in assay [3], in assay [4], in assay [11] and in assay [12] was “inactive” in each case. Also, the Potency entry (in assay [13]; with Aromatase (Homo sapiens)) was “inactive” throughout. For the same compound, the result in assay [5], in [9], in assay [14] and in [15] was inactive.
Regarding `COC(C)(C)CCCC(C)C/C=C/C(C)=C/C(=O)OC(C)C` (centres undefined), the Potency result in assay [1], in assay [3], in assay [4], in [6], in assay [10] and in [11] was “inactive” in each case. Moreover, the Potency entry (in assay [12]; in assay [13]; in the assay with Aromatase (Homo sapiens)) was “inactive” throughout. In assay [2], the Potency is 29.8 µM (active) and inactive. Also, the call in assay [7], in assay [8], in assay [9], in [14] and in assay [15] was inactive.
Turning to `N#Cc1ccccn1`, the Potency entry in assay [1], in [2], in assay [3], in assay [4], in assay [11] and in assay [12] was “inactive” each time. Moreover, the Potency result (in assay [13]; in assay [16]; in [18]; with Aromatase (Homo sapiens)) was “inactive” in each case. In addition, the compound was classed as inactive in assay [5], in [9], in assay [14], in assay [17], in assay [19] and in assay [15].
For the compound `Cc1cccc(N)c1`, the Potency entry in assay [1], in [2], in assay [3], in [4], in assay [11] and in assay [12] was “inactive” each time. Besides, the Potency entry in assay [13], in assay [16] and in assay [18] was “inactive” in each case. In addition, the result in assay [5], in [9], in assay [14], in assay [17], in assay [19] and in assay [15] was inactive.
Turning to `COS(=O)(=O)OC`, the Potency result in [1], in assay [2], in assay [3], in assay [4], in [11] and in [12] was “inactive” throughout. Also, the Potency entry (in [13]; in assay [16]; in assay [18]; with Aromatase (Homo sapiens)) was “inactive” each time. In addition, the outcome in assay [5], in assay [9], in [14], in [17], in assay [19] and in assay [15] was inactive.

The record behind these values is PubChem BioAssay (Tox21).
